Screening results: PubChem BioAssay, National Center for Advancing Translational Sciences (NCATS)
An excerpt weighted towards active compounds, which were near 5.1% of everything screened.
NPSR antag: antagonists of human neuropeptide S receptor cAMP signaling. Potency, µM (top dose mostly 38.3 µM), most hits filed as inhibitors. Q6W5P4. AID 1461. CHO-NPSR cells, cAMP TR-FRET, antagonist mode. actives 1% (n = 220,000); further: nearly all actives have a fitted effect of over 50% in size
Target sequence (Q6W5P4 whole entry, looked up): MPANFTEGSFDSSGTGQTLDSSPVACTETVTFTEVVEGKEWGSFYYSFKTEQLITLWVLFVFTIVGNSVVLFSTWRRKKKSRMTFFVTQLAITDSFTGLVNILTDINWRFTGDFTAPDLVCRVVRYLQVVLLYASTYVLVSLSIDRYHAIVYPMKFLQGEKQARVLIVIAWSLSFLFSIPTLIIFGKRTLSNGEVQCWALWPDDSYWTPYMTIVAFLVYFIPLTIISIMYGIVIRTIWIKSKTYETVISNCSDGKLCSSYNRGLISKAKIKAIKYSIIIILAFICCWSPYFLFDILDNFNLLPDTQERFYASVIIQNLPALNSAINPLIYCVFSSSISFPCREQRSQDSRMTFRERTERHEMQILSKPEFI
KDM4E inh: blocks human JMJD2E demethylase activity. B2RXH2. JMJD2E catalytic domain, FDH-coupled NADH fluorescence (FDH is formaldehyde dehydrogenase). Potency, µM (titrated, usually from 57.1 µM), hits mostly inhibitors. actives 1.6% (n = 230,000); active means well fitted inhibition curve with a large enough effect, not every such curve was filed as active; inconclusive means small, poorly fitted or top-dose-only effect, or another doubt; inactive means no such curve, though single readings can be large or run the other way; further: nearly all actives have a fitted effect of over 50% in size
Target sequence (B2RXH2 1-337 limits assumed): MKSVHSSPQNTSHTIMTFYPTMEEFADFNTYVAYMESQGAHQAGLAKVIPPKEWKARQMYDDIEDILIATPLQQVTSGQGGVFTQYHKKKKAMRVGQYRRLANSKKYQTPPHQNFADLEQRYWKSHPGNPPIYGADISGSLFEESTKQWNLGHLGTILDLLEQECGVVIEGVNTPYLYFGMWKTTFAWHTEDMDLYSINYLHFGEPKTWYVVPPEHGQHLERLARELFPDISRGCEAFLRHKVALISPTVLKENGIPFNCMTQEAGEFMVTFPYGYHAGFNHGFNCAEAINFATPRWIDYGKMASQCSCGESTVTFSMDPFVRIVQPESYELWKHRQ
PNC assembly inh: perinucleolar compartment assembly inhibition | PC3M PTB-GFP, PNC prevalence imaging, 16 h; stronger effect = lower value | activity change (PNC), negative = inhibition, % at 10 µM | actives 3.1% (n = 140,000) | AID 2417;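 active means readout at or below -70, meaning at least 70% loss of cells showing the perinucleolar compartment, a nuclear body marking cancer cells; inconclusive means readout between -30 and a set limit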
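PC3M cells stably expressing PTB-GFP, 750–1000 cells/well, treated 16 h at 37 °C with compound (23 nl of library stock), in duplicate. After paraformaldehyde fixation and Hoechst stain, imaged at 20x; PNC prevalence scored by image analysis.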
Tau fluor cs: counter-screen for tau fibril formation inhibitors | tau K18 P301L Alexa594 fluorescence, heparin fibrillization | actives 0.93% (n = 280,000) | AID 1463 | Potency, µM (titrated, usually from 57.7 µM); further: nearly all actives have a fitted effect of over 55% in size
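Human tau K18 P301L (15 uM unlabeled, 0.24 uM Alexa 594-labeled) in 100 mM sodium acetate pH 7 with 20 uM heparin, 6 hr at 37 C. ThT 30 uM added, 1 hr ambient; Alexa 594 FP and total fluorescence read at 555/632 nm.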
Tau ThT inhib: tau fibrillization inhibition (ThT binding); P10636; recombinant tau K18 P301L, heparin-induced fibrillization, ThT fluorescence; Potency, µM (highest dose often 57.4 µM), hits mostly inhibitors; actives 2.1% (n = 270,000); AID 1460; further: nearly all actives have a fitted effect of over 55% in size
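Fibril formation assay: tau K18 P301L at 15 uM with trace Alexa 594 label, heparin inducer 20 uM, pH 7 sodium acetate buffer, 37 C for 6 hr; endpoint ThT signal.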
Tau fibril FP: inhibitors of human tau fibril formation. P10636. K18 P301L tau heparin fibrillization, Alexa594 FP, 6 h. Potency, µM (top dose mostly 57.7 µM), usual class: inhibitors. actives 0.39% (n = 280,000). AID 1468; further: nearly all actives have a fitted effect of over 55% in size
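FP of Alexa 594-tau after heparin (20 uM) induction. Substrate: human K18 P301L, 15 uM unlabeled, 0.24 uM labeled. Buffer 100 mM sodium acetate pH 7. 6 hr, 37 C.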
Numbers stand for hits; – = inactive; ? = inconclusive; · = not tested or not shown; [ ] = another dose, or the depositor's remark. Unless noted, the call rests on the fitted dose curve; in most records, active means well fitted curve in the direction sought with a large enough effect; inconclusive means small, poorly fitted or top-dose-only effect, or another doubt; inactive means no such curve, though single readings can be large; an effect the other way counts as inactive or inconclusive.

SMILES | NPSR antag | KDM4E inh | PNC assembly inh | Tau fluor cs | Tau ThT inhib | Tau fibril FP
CN(N=O)c1ccc(O)c(O)c1 | – | 10µM | · | – | – | –
Cc1cc(NC(=O)CCC(=O)N2CCC3(CC2)OCCO3)no1 | – | – | -84 | – | – | –
CC/C(=C(\c1ccc(O)cc1)c1ccc(OCCN(C)C)cc1)c1ccccc1 | 10µM | ? | · | ? | ? | –
CCOc1ccc(-c2nc(CSCC(=O)NCCc3ccc(OCC)c(OCC)c3)c(C)o2)cc1 | · | · | · | – | ? | –
O=C1C=CC(=O)c2c(O)cccc21 | · | 7.1µM | · | 7.1µM[quencher] | 11µM | ?
COc1ccc(CN2CCc3nc(N4CCN(c5ccc(F)cc5)CC4)ncc3C2)c(OC)c1OC | · | · | · | – | ? | –
COc1ccc(CN2C(=O)NC(=O)/C(=C/c3ccc([N+](=O)[O-])s3)C2=O)cc1 | – | 25µM | · | ? | 7.9µM | 25µM
Cl.Cl.Cl.Cl.Cl.Cl.N.N.N.N.NNNNN.NNNNN.O.O.[Ru].[Ru].[Ru] | · | 32µM | · | ? | 22µM | ?
Cc1ccc(Cl)cc1NC(=O)Cn1c(=O)oc2cc(S(=O)(=O)N3CCCCCC3)ccc21 | · | · | · | – | – | ?
CCC1CN2CCc3cc(OC)c(OC)cc3C2CC1CC1NCCc2cc(OC)c(OC)cc21 (stereo unspecified) | · | ? | · | – | ? | –
O=C1NC(=O)c2c1c1c3ccccc3[nH]c1c1[nH]c3ccccc3c21 | · | · | · | 14µM[quencher] | ? | –
CCCN(CCC)c1c([N+](=O)[O-])cc(C(F)(F)F)cc1[N+](=O)[O-] | · | – | · | – | – | –
O=C1CC(N2CC=C(c3ccc(F)cc3)CC2)C(=O)N1c1ccc(F)cc1 (stereo unspecified) | – | ? | – | ? | 32µM | ?
CN1CCC2(CC1)C(C#N)=C(N)NC(S)=C2C#N | – | ? | – | ? | 22µM | ?
COc1ccc(N2C(=O)CC(N3CCC(n4c(=O)[nH]c5ccccc54)CC3)C2=O)cc1 (stereo unspecified) | – | – | – | – | – | –
O=c1cccc2n1CC1CC2CN(CCO)C1 (stereo unspecified) | · | – | · | – | – | –
CC(C)(C)[C@]1(O)C[C@@H]2OC(=O)CC23C(=O)O[C@@H]2OC(=O)[C@H](O)C231 (stereo partly specified) | · | · | · | – | – | –
CCOC(=O)c1c(C)[nH]c(C)c1S(=O)(=O)N1CCC(C(=O)N2CCN(c3ccc(Cl)cc3)CC2)CC1 | · | · | · | – | – | ?
CCC1(C)CC(C(N)=S)CCO1 (stereo unspecified) | – | ? | · | – | 13µM | ?
CC(=O)Nc1c2sscc-2n(C)c1=O | · | · | · | – | 16µM | ?
COC(=O)C1C(O)C(C)C(O)C(C)/C=C\C=C(/C)C(=O)Nc2c(C)c(OC(C)=O)c3c(c2O)C(=O)C(C)=C2OCOC(=C23)/C(C)=C/C(C)(O)C(O)C(C)C1O (stereo unspecified) | – | ? | · | ? | 32µM | ?
c1ccc2sc(C3(NCC4CC4)CCCCC3)cc2c1 | · | · | · | – | – | –
O=c1[nH]c2ccccc2c(=O)n1-c1ccc(Cl)cc1Cl | – | ? | · | – | – | –
C=CCn1c(O)c(C(CC)=NC(C)c2ccccc2)c(=O)[nH]c1=O (stereo unspecified) | – | – | -94 | – | – | –
C=CCn1c(O)c(C(C)=Nc2ccc(N(CC)CC)cc2)c(=O)[nH]c1=O | – | ? | – | – | ? | –
SMILES | NPSR antag | KDM4E inh | PNC assembly inh | Tau fluor cs | Tau ThT inhib | Tau fibril FP
COc1cc2c(cc1OC)-c1c(O)c(OC)cc3c1[C@H](C2)N(C)CC3 | · | ? | · | ? | 5µM | 11µM
O=c1[nH]c(=O)n(C2CCCCC2)c(O)c1/C=C/C=Nc1ccccc1 | ? | – | · | – | – | –
CCOC(=O)c1ccc(N2C(=O)CC(N3CC=C(c4ccc(F)cc4)CC3)C2=O)cc1 (stereo unspecified) | – | 14µM | – | – | ? | –
C[C@H](CCC(=O)O)[C@H]1CC[C@@H]2[C@H]3CC[C@H]4C[C@H](O)CC[C@]4(C)[C@@H]3CC[C@@]21C | · | – | · | – | – | –
Cc1ccc(N2C(=O)NC(=O)/C(=C\c3cc(C)n(-c4sc5c(c4C#N)CCCC5)c3C)C2=O)cc1 | – | – | ? | – | ? | –
O=C1c2ccccc2C(=O)c2ccccc21 | · | – | · | – | – | –
Cc1cc(C)cc(OCC(=O)Nc2ccc(-c3nc4ccccc4s3)cc2)c1 | · | · | · | – | ? | –
O=c1[nH]c(=O)n(C2CCCCC2)c(O)c1C=Nc1ccc(N2CCOCC2)cc1 | – | – | -97 | – | – | –
CCCc1nnc(NC(=O)CCC(=O)N2CCC3(CC2)OCCO3)s1 | – | – | · | – | – | –
CCC(Oc1ccc(Cl)cc1)C(=O)OC1CC2CCC(C1)N2C (stereo unspecified) | · | · | · | – | – | –
O=C1NC(=O)N(Cc2ccc(F)cc2)C(=O)/C1=C\c1ccc([N+](=O)[O-])s1 | – | 28µM | · | ? | · | 0.35µM
C/C(=N\NP(=S)(c1ccccc1)c1ccccc1)c1ccc(O)cc1O | – | – | · | 32µM[quencher] | ? | –
CCc1ccc(NC(=O)c2ccc(F)c(S(=O)(=O)N3CCc4ccccc4C3)c2)cc1 | · | · | · | – | – | ?
O=C1NC(=O)N(Cc2ccc(F)cc2)C(=O)/C1=C\c1ccc(N2CCCC2)cc1 | – | – | · | – | 25µM | –
CC(CCC(=O)O)C1CCC2C3CC[C@H]4CC(O)CC[C@@]4(C)C3CC[C@@]12C (stereo partly specified) | · | – | · | – | – | –
C=CCn1c(O)c(C(C)=Nc2ccc(N(C)C)cc2)c(=O)[nH]c1=O | – | ? | -91 | ? | 18µM | –
CCCN1CCO[C@@H]2c3cc(O)ccc3OC[C@@H]21 | · | ? | · | – | – | –
Cc1ccccc1-n1c(O)c(C(c2ccncc2)c2c(O)n(-c3ccccc3C)c(=O)[nH]c2=O)c(=O)[nH]c1=O | – | 18µM | · | – | · | ?
COc1cc2c(cc1OC)-c1c(OC)c(OC)cc3c1C(C2)N(C)CC3 (stereo unspecified) | – | ? | – | – | ? | –
S=c1[nH]c2cc(Br)cnc2[nH]1 | – | ? | · | – | 32µM | ?
CCOC(=O)c1c(-n2c(C)cc(C=C3C(=O)NC(=S)NC3=O)c2C)sc2c1CCCC2 | 4µM | ? | ? | ? | ? | ?
c1cc2cc(c1)C[n+]1ccc(c3ccccc31)NCc1ccc(cc1)CNc1cc[n+](c3ccccc13)C2 | · | 18µM | · | – | ? | ?
CCOC(=O)C1CCN(/C=C2/C(=O)NC(=O)N(c3ccc(OCC)cc3)C2=O)CC1 | – | – | ? | – | 14µM | ?
O=c1[nH]c(=S)n(-c2ccc(Cl)cc2)c(O)c1C=Nc1ccc(N2CCOCC2)cc1 | – | – | · | ? | 25µM | –
CCOC(=O)C1CCN(/C=C2/C(=O)NC(=S)N(c3ccccc3F)C2=O)CC1 | – | – | · | – | – | –
